PubChem BioAssay AID1566 (Sanford-Burnham Center for Chemical Genomics, 2009)
Among all 290,000 compounds or so, about 1,800 (0.62%) were called active. Cut-off read from the data, not from the text of the source: active = inhibition above about 50%; inactive = the rest. The list comes from a sample in which actives are over-represented; it also holds similar structures and randomly drawn compounds.

Experiment: inhibition of NOD2-driven NF-kB reporter – cell-based, luminescence, uHTS, HEK293 (AID 1566)
Conditions: HEK293 NOD2/NF-kB luciferase reporter, at 4 µM, active compounds read high

Structure (SMILES)	inhibition
COc1cc(CC(=O)NCC2CCCCC2)cc(OC)c1OC	-1.9% (inactive)
CCCCN1C=CC(=C2C(=O)c3ccccc3C2=O)C=C1	79.8% (active)
Cc1cccc(C(=O)Nc2nnc(S(=O)(=O)N3CCC(C)CC3)s2)c1	-3.6% (inactive)
O=C(CNc1ccc2ccccc2c1)N/N=C/c1ccc([N+](=O)[O-])o1	-4.1% (inactive)
CCOC(=O)C1CCN(c2ncnc3c2cnn3-c2ccccc2)CC1	1.8% (inactive)
O=C(CN(CC1CCCO1)C(=O)CCC(=O)Nc1ccccn1)NCC1CCCO1 (configuration not stated)	4.7% (inactive)
Cc1ccc(S(=O)(=O)Nc2ccccc2-c2ccccc2)cc1	-12.5% (inactive)
CCN(CC)c1ccc(/C=N/NC(=O)C(O)(c2ccccc2)c2ccccc2)o1	3.6% (inactive)
Cc1ncc(CO)c(/C=N/N=C/c2ccccc2O)c1O	-28% (inactive)
Clc1cccc(-c2ccnc3nc(-n4cccc4)nn23)c1	5.6% (inactive)
N/C(CC(=O)Nc1cccc(C(F)(F)F)c1)=N/O	5.4% (inactive)
COC(=O)CCn1nnc(-c2cccs2)n1	6.8% (inactive)
CC1(C)Cc2ccccc2C2=C(C(=O)N3CCCCCC3)C(=O)C(=O)N21	16.7% (inactive)
CCOc1ccccc1N(CC(=O)NCC1CCCO1)C(=O)CNS(=O)(=O)c1ccccc1 (configuration not stated)	-15.5% (inactive)
CC(=O)Oc1cccc(NC(=O)c2ccc3c(c2)C(=O)N(CC(C)C)C3=O)c1	-7.8% (inactive)
CC(=O)Nc1cc2ccccc2oc1=O	9% (inactive)
CC(Oc1cc(C(F)(F)F)cc(C(F)(F)F)c1)C(=O)NC(N)=O (configuration not stated)	11.1% (inactive)
O=c1c2ccccc2c(C=Nc2ccc(S(=O)(=O)N3CCCCC3)cc2)c(O)n1-c1ccc(Cl)cn1	-6.9% (inactive)
Cc1ccc(C)c(C(=O)CSc2n[nH]c(-c3ccncc3)n2)c1	11% (inactive)
COc1ccc(/C=N/n2cnc3c([nH]c4ccc(F)cc43)c2=O)cc1CN1CCCC1	12.1% (inactive)
O=C1c2ccccc2-n2c1nc1ccccc1c2=O	26.3% (inactive)
COc1ccccc1NC(=O)CN1CCCCC1	-4.7% (inactive)
Cc1oc2c(c1C(=O)O)C(=O)c1ccccc1C2=O	19% (inactive)
O=C(CCSc1nc(-c2ccco2)cc(C(F)(F)F)n1)N1CCN(c2ccccc2)CC1	-17.1% (inactive)
O=S(=O)(Nc1cccc(-c2cn3cccnc3n2)c1)c1ccccc1	4.2% (inactive)

Structure (SMILES)	inhibition
Cn1c(=O)oc2cc(S(=O)(=O)N3CCC(C(=O)N4CC=C(c5ccccc5)CC4)CC3)ccc21	7.5% (inactive)
Cc1nc2sccn2c(=O)c1S(=O)(=O)Nc1ccc(N2CCOCC2)c(Cl)c1	33.7% (inactive)
BrC(=C\c1ccccc1)/C=N/Nc1nc(N2CCOCC2)nc(N2CCOCC2)n1	-54.1% (inactive)
COc1ccc(-n2ncc3c(N4CCCCC4)ncnc32)cc1	67.7% (active)
CCN(CC)S(=O)(=O)c1cccc(C(=O)Nc2nnc(C)s2)c1	10.5% (inactive)
Cc1cccc(NC(=O)CCSc2ccccc2)c1C	-32.5% (inactive)
O=C(c1ccc(Cl)cc1)n1c(NCc2ccccc2)n[nH]c1=S	-38.1% (inactive)
COc1ccccc1C(=O)NCCC(=O)NCCOc1ccccc1	16.2% (inactive)
COc1ccc(C(=O)NCc2ccc(-c3nc4ccccc4s3)cc2)cc1OC	-45.5% (inactive)
CC(C)Cn1c(=O)c(C(=O)Nc2cnccn2)c(O)c2ccccc21	16.2% (inactive)
CCOc1ccccc1C(=O)N1CCN(c2cccc(Cl)c2)CC1	-14% (inactive)
CCCCn1c(SCC(=O)c2ccccc2)nc2ccsc2c1=O	13.3% (inactive)
CNC(=O)CSc1nc2[nH]ncc2c(=O)[nH]1	10.9% (inactive)
O=C(Cn1ncc2c3ccccc3n(Cc3ccc(F)cc3)c2c1=O)N1CCN(c2ncccn2)CC1	15.9% (inactive)
COc1ccc(/C=C(\NC(=O)c2ccc(OC)cc2)C(=O)N2CCCCC2)cc1	-9.7% (inactive)
O=C(N/N=C/c1ccc2c(c1)OCO2)c1ccc2c(c1)OCO2	-137% (inactive)
Cc1cc(C(F)(F)F)nc(CCNCc2c(C(=O)N3CCCC3)nc3ccccn23)n1	12.8% (inactive)
COc1ccc(CN(C)S(=O)(=O)c2nnc(NC(=O)c3cccc(OC)c3)s2)cc1	29.7% (inactive)
Clc1ccc(-c2nc3n(n2)Cc2ccccc2-3)cc1	-152% (inactive)
CCc1c(C)sc(NC(=O)c2cc(C)on2)c1C#N	-59.7% (inactive)
COc1ccccc1NC(=O)CSc1n[nH]c(-c2cccnc2)n1	8.6% (inactive)
Cc1nc(SCc2ccccc2)nc2c1CCC2	-57.5% (inactive)
COc1cccc(C2CNC3(CCCC(C)C3)c3[nH]c4ccccc4c32)c1OC (configuration not stated)	-9% (inactive)
Cn1c(=O)cc(NCCc2ccccc2)[nH]c1=O	-8.7% (inactive)
O=C(CSc1nc2ccccc2[nH]1)NCc1ccccc1	-35% (inactive)

Structure (SMILES)	inhibition
CN1C(=O)C2(C(C#N)=C(N)N(c3cc(Cl)cc(Cl)c3)C3=C2C(=O)CCC3)c2ccccc21 (configuration not stated)	53% (active)
Cc1cccc(OCC(=O)N/N=C2/SCC(=O)N2Cc2ccco2)c1	14.5% (inactive)
O=c1cc(CSc2nnc(COc3ccc(Cl)cc3)o2)c2ccccc2[nH]1	17.3% (inactive)
O=C(COc1ccccc1)NN1C(=O)CSC1=S	3.5% (inactive)
O=C(O)c1cccc(CN2C(=O)S/C(=C/c3ccccc3[N+](=O)[O-])C2=O)c1	19.8% (inactive)
CCCc1cc(C(=O)Nc2ccc(C(=O)c3ccc(F)cc3)cc2)n(C)n1	18.5% (inactive)
O=C(O)c1ccccc1C(=O)c1ccc(Oc2ccccc2)cc1	-0.9% (inactive)
Cc1ccc(S(=O)(=O)Nc2nnc(C(C)(C)C)s2)cc1	20.9% (inactive)
CCCCN(CC)CCCNC(=O)Cn1nc(Cc2ccncc2)c2ccccc2c1=O	2.4% (inactive)
O=C(CCCn1c(=S)[nH]c2cc3c(cc2c1=O)OCO3)N1CCN(c2ccc(F)cc2)CC1	27.2% (inactive)
CCn1c(=O)c(C(=O)Nc2cnccn2)c(O)c2ccccc21	18.7% (inactive)
O=C(Nc1ccc(N2CCOCC2)cc1)c1cnsn1	52.4% (active)
O=C(O)c1c2c(nc3ccccc13)/C(=C/c1ccc(O)cc1)CCC2	11.1% (inactive)
CC(C)C(=O)OCc1cn(-c2ccc(Cl)c(Cl)c2)nn1	10.3% (inactive)
COc1cccc(-c2nnc3sc(C4CCCCC4)nn23)c1	55.3% (active)
Cn1c(=O)c2c(nc(CN3CCN(c4ccccc4F)CC3)n2CCN2CCOCC2)n(C)c1=O	9% (inactive)
Cc1ccc2nc(C)c(CN3CCN(c4ccc([N+](=O)[O-])cc4Cl)CC3)n2c1	52.7% (active)
c1ccc2c(c1)nc(-c1ccncc1)n2CCNc1nc(CN2CCCCC2)cs1	18.5% (inactive)
Cc1oc2ccc(OCc3cccc(Cl)c3)cc2c1C(=O)O	9.4% (inactive)
CSc1nsc(SCC(=O)NCc2ccccc2)n1	-5.3% (inactive)
O=C1c2cc(F)ccc2-n2c1nc1ccccc1c2=O	63.4% (active)
CCN(CC)c1nc(Nc2ccc([N+](=O)[O-])cc2)nc(N(CC)CC)n1	15.7% (inactive)
C#CC(=O)N(c1cc(OC)ccc1OC)C(C(=O)NC1CCCC1)c1cccs1 (configuration not stated)	17% (inactive)
COC(=O)c1ccc(NC(=O)c2cccc(N3C(=O)C4C5C=CC(C6CC56)C4C3=O)c2)cc1 (configuration not stated)	58.5% (active)
COc1ccc(N(CC(=O)N/N=C/c2ccc(N(C)C)cc2)S(=O)(=O)c2ccccc2)cc1	-57% (inactive)

Structure (SMILES)	inhibition
CCOC(=O)C1CCN(c2ncnc3c2cnn3-c2ccc(OC)cc2)CC1	23.8% (inactive)
COc1ccccc1/C=N/NC(=O)c1sc(C)nc1C	6.4% (inactive)
Cc1ccc(C(=O)NS(=O)(=O)c2ccc(C)cc2)cc1	-1.5% (inactive)
Cc1cc(-c2ccccc2)nc(Cl)c1C#N	17.2% (inactive)
O=C(N/N=C/c1ccc([N+](=O)[O-])cc1)c1cc2ccccc2o1	30.1% (inactive)
COc1ccc(/C=C2\CCC/C(=C\c3ccc(OC)c(OC)c3OC)C2=O)c(OC)c1OC	-10.3% (inactive)
COc1ccc(-c2nnc(SCC(=O)NC3CCCCC3)o2)cc1	6% (inactive)
O=[N+]([O-])c1ccc(Nc2ccccc2O)c2nonc12	16% (inactive)
CCN(CC)c1ccc2nc3ccccc3[n+](CC)c2c1	74.8% (active)
Cc1ccc(S(=O)(=O)N2CCN3CCCC3C2)cc1 (configuration not stated)	17.2% (inactive)
Cc1[nH]nc(N)c1-c1ccc(Cl)cc1	14.7% (inactive)
COc1ccc(/C=C2\SC(=S)N(CCC(=O)NC3C=CS(=O)(=O)C3)C2=O)cc1 (configuration not stated)	11.8% (inactive)
COC(=O)c1sccc1NC(=O)CSc1ccccc1NS(=O)(=O)c1ccccc1Cl	26% (inactive)
CC(NS(=O)(=O)c1ccc(Cl)cc1)C(=O)N1CCOCC1 (configuration not stated)	-4.3% (inactive)
O=[N+]([O-])c1ccc(Sc2cccc[n+]2[O-])c2nonc12	93% (active)
CC(=O)C1=C(O)C(=O)N(c2nccs2)C1c1ccccc1 (configuration not stated)	-1.4% (inactive)
COc1ccccc1/C=C/C(=O)/C=C/c1ccccc1O	50.2% (active)
O=[N+]([O-])c1cc(Cc2ccccc2)cc(C=Nc2ccc(N3CCOCC3)cc2)c1O	11.1% (inactive)
COCCCNC(=O)C1CC(=O)OC1c1ccc(OC)c(OC)c1 (configuration not stated)	-13% (inactive)
COc1cccc(/C=N/Nc2ccc([N+](=O)[O-])cc2)c1O	-64% (inactive)
CSc1ccccc1-c1nnc(-c2ccc(Cl)c(Cl)c2)o1	-48.1% (inactive)
O=C(COc1cccc(C(F)(F)F)c1)Nc1ccc(S(=O)(=O)N2CCCC2)cc1	-5.9% (inactive)
